Records with an inconclusive call do not appear. Active and inactive are the calls of the source. The call rests on the fitted dose curve.
On the % scale 0 is the no-effect control and ±100 the full control effect.

The target in this experiment is Nucleoprotein (Lymphocytic choriomeningitis virus (strain Armstrong)) (UniProt P09992). Nature of the experiment: qHTS for Inhibitors of the Functional Ribonucleoprotein Complex (vRNP) of Lymphocytic Choriomeningitis Arenaviruses (LCMV): LCMV Primary Screen - GLuc reporter signal (AID 1347086). Further: nearly all actives have a fitted effect of over 70% in size. The settings on record: LCMV minigenome vRNP cell assay, Gaussia luciferase reporter; series mostly up to 57.5 µM; activity change, negative = inhibition: at the top concentration. On the technique in general: In qHTS, concentration-response curves come from the screen itself.
Nucleoprotein (Lymphocytic choriomeningitis virus (strain Armstrong)), sequence (P09992 whole entry, looked up): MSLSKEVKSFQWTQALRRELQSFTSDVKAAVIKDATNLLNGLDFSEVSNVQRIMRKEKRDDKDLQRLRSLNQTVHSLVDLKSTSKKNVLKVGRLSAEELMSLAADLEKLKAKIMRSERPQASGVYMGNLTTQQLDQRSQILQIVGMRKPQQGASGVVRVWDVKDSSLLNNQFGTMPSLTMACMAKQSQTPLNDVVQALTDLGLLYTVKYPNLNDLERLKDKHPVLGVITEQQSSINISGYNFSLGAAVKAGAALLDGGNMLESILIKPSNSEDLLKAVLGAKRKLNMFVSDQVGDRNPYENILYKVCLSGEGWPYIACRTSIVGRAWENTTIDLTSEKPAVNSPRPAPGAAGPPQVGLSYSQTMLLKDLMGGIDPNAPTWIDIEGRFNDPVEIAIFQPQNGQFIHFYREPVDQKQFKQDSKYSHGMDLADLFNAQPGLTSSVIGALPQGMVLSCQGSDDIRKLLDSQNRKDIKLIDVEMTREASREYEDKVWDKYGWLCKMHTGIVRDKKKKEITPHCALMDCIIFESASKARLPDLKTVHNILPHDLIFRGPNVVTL
`O=C(c1ccc(F)cc1)C1CCN(CCn2c(=S)[nH]c3ccccc3c2=O)CC1`: the “activity change, negative = inhibition” value was -1.36% (inactive).
Take `Oc1ccc(C(O)CNCCCCCCNCC(O)c2ccc(O)c(O)c2)cc1O` (centres undefined): the “activity change, negative = inhibition” value was 0.415% (inactive).
On to `COc1ccnc2c1CCCCC2S(=O)c1nc2ccccc2[nH]1` (centres undefined), for which the “activity change, negative = inhibition” value is 7.42% (inactive).
On to `C#C[C@]1(O)CC[C@H]2[C@@H]3CCC4=CC(=O)CC[C@@H]4[C@H]3CC[C@@]21C`, for which the “activity change, negative = inhibition” value was 24.8% (inactive).
With `CN(C)C(=O)Nc1ccc(Cl)c(Cl)c1`, the “activity change, negative = inhibition” value was -1.2% (inactive).
For `CC1(C)CCC(C)(C)c2cc(NC(=O)c3ccc(C(=O)O)cc3)ccc21`, the Potency result is “inactive”.
In the case of `O=C(O)[C@H](O)[C@@H](O)[C@H](O[C@@H]1O[C@H](CO)[C@H](O)[C@H](O)[C@H]1O)[C@H](O)CO`, the “activity change, negative = inhibition” value is 19.2% (inactive).
`N[C@@H](CSCCCO)C(=O)O`: the “activity change, negative = inhibition” value was 34% [at 24.7 µM] (inactive).
As for `COc1ccc2c(c1OC)C(=O)O[C@@H]2[C@H]1c2c(cc3c(c2OC)OCO3)CCN1C`, the Potency entry was “inactive”.
`CC(C)NCC(O)c1ccc2ccccc2c1` (centres undefined): the “activity change, negative = inhibition” value was -0.257% (inactive).
Still for that read-out and setting: with `Cc1cccc(N(C)C(=S)Oc2ccc3c(c2)C2CCC3C2)c1` (centres undefined) the figure was -4.21% (inactive); with `CCc1ccc(C(=O)C(C)CN2CCCCC2)cc1` (centres undefined), 4.23% (inactive).
With `CCCc1ncc(C(=O)O)s1`, the “activity change, negative = inhibition” value was 95.2% (inactive).
As to `CN(C)C(=O)Oc1cccc([N+](C)(C)C)c1`, the Potency entry is “inactive”.
Take `CCOC(=O)N1CCC(Nc2ccc(Cl)cc2N)CC1`: the “activity change, negative = inhibition” value was -15.7% (inactive).
For the compound `Cc1cccc(C)c1NC(=O)C(C)N` (centres undefined), the Potency result is “inactive”.
For `CCc1nnc(NS(=O)(=O)c2ccc(N)cc2)s1`, the “activity change, negative = inhibition” value is 17.3% (inactive).
Turning to `COC(=O)C1=C(C)NC(C)=C(C(=O)OCCN2CCN(C(c3ccccc3)c3ccccc3)CC2)C1c1cccc([N+](=O)[O-])c1` (centres undefined), the “activity change, negative = inhibition” value is 12.9% (inactive).
Turning to `CN1CCCN=C1/C=C/c1cccs1`, the “activity change, negative = inhibition” value is -5.3% (inactive).

The record behind these values is PubChem BioAssay (NCATS).
